{"source": "PubChem BioAssay", "note": "A number with no mark means an inactive call. No rule for the calls is given here."}
{"biological_target": "L-lactate dehydrogenase (Plasmodium falciparum (isolate CDC / Honduras)) (UniProt Q27743)", "sequence (Q27743 whole entry, looked up)": "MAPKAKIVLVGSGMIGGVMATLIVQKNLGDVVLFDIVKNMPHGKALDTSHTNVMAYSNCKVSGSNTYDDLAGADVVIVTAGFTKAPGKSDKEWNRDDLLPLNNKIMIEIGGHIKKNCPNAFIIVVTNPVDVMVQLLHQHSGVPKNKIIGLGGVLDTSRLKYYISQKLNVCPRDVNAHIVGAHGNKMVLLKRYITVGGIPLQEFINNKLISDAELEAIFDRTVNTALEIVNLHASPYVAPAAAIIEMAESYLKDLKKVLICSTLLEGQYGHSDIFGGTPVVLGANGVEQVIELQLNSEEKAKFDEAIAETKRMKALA", "experiment": "PfLDH activity inhibition – cell lysate, 3D7 strain, counter-screen for P. falciparum growth inhibition project (AID 2304);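 also: 0% = vehicle and 100% = reference inhibitor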", "details": "P. falciparum 3D7 crude extract, LDH APAD/NBT absorbance; at 2 µM; hits give high values", "units": {"inhibition": "%"}}
{"smiles": "COC(=O)C(=C(C)C)N1C(=O)[C@@H](NC(=O)OCc2ccccc2)[C@H]1SS[C@@H]1[C@H](NC(=O)OCc2ccccc2)C(=O)N1C(C(=O)OC)=C(C)C", "inhibition": -5}
{"smiles": "CCCCN(CCCC)CCC(O)C(=Cc1ccc(Cl)cc1Cl)c1ccc(C(F)(F)F)cc1N", "note": "(stereo not given)", "inhibition": 1}
{"smiles": "CCc1ccc(-n2cc(C(=O)c3cc(Br)ccc3O)cc(C#N)c2=O)cc1", "inhibition": -2}
{"smiles": "Oc1cccc(Nc2ccnc3cc(-c4cc5ccccc5o4)ccc23)c1", "inhibition": -1}
{"smiles": "Cc1cc(C2CCN(CCCCNC(=O)c3ccc(NC(=O)c4ccc(Cl)cc4)cc3)CC2)c(C)cc1OCc1ccncc1", "inhibition": 6}
{"smiles": "COc1ccc2nccc(NN=Cc3ccc([N+](=O)[O-])cc3)c2c1", "inhibition": -2}
{"smiles": "COc1ccccc1C1CCN(C2CCC(NC(=O)c3cc(-c4ccc(Cl)cc4)cs3)CC2)CC1", "note": "(stereo not given)", "inhibition": -1}
{"smiles": "Cc1cc(Nc2ccc(Cl)cc2)n2nc(C(F)(F)F)nc2n1", "inhibition": -1}
{"smiles": "COc1ccc2nccc([C@@H](O)CN3CCC(NCc4cc5ccccc5[nH]c4=O)CC3)c2c1", "inhibition": 3}
{"smiles": "Nc1c(Cl)cc(C(O)CNCCCCCOCCc2ccccc2)cc1C(F)(F)F", "note": "(stereo not given)", "inhibition": 5}
{"smiles": "COc1ccc(-c2cnc3ccc(NCc4ccc(F)cc4)nn23)cc1OC", "inhibition": -2}
{"smiles": "CCCN(CCC)C(=O)c1cc(C(=O)N[C@@H](Cc2ccccc2)[C@H](O)CNC2CC2)cc(N2CCCCS2(=O)=O)c1", "inhibition": 0}
{"smiles": "CN(C)CCOc1ccc(-c2cc(-c3ccc(Cl)c(O)c3)c(-c3ccncc3)o2)cc1", "inhibition": 2}
{"smiles": "O=C(Nc1ccc(C(=O)Nc2cccc(C3=NCCN3)c2)cc1)Nc1ccc(C2=NCCN2)cc1", "inhibition": -4}
{"smiles": "Cc1cc(C(=O)NCc2ccc(-c3c(C)noc3C)cc2)n(-c2ccccc2)n1", "inhibition": 3}
{"smiles": "O=C1OC2(CN1CC1CCN(Cc3ccc(O)c(Cl)c3)CC1)c1ccccc1-c1ccccc12", "inhibition": 0}
{"smiles": "Cc1cc(O)c(CN(C)Cc2ccc3c(c2)OCCO3)cc1C(C)C", "inhibition": -3}
{"smiles": "O=C(Nc1ccc2c(c1)CCNCC2)c1ccc(-c2ccc(Cl)cc2)cc1", "inhibition": 0}
{"smiles": "COc1cc(Cc2cnc(N)nc2N)cc(CC(C)O)c1O", "note": "(stereo not given)", "inhibition": -2}
{"smiles": "O=C(Nc1ccc(C(F)(F)F)cc1)N[C@H]1CCN(CCCCCNC(=O)[C@@H]2C[C@H]2c2ccc(Cl)c(Cl)c2)C1", "inhibition": -2}
{"smiles": "CN(C)CCNC(=O)c1ccc2c(c1)ncn2-c1cc(OCc2ccccc2C(F)(F)F)c(C(N)=O)s1", "note": "(tested in a mixture with another compound)", "inhibition": 1}
{"smiles": "CCCCCCOc1ccc(C(=O)N(Cc2ccccc2)c2c(-c3ccccc3)nc3cc(C)ccn23)cc1", "inhibition": 3}
{"smiles": "CN(C)CCn1c(N)c(-c2nc3ccccc3s2)c2nc(C#N)c(C#N)nc21", "inhibition": -7}
{"smiles": "Cc1nc(N)nc(N)c1CCCOc1cccc(Cl)c1", "inhibition": -4}
{"smiles": "CCCC(C)Nc1nc(C)cc(N[C@@H](CC(C)C)C(=O)NCc2cccc(F)c2)n1", "note": "(stereo not given in full)", "inhibition": 0}
{"smiles": "Cc1ccc(NC(=O)c2ccc(N3CCN(c4ccncc4)CC3)cc2)cc1F", "inhibition": -1}
{"smiles": "CC(CCCCOCCc1ccccc1)NCC(O)c1cc(Cl)c(N)c(Cl)c1", "note": "(stereo not given)", "inhibition": -1}
{"smiles": "O=C(Nc1ccc2nc(-c3ccc4nc(NC(=O)C5CCCCC5)sc4c3)[nH]c2c1)C1CCCCC1", "inhibition": -9}
{"smiles": "Brc1cc2c(cc1C=NNc1nc(Nc3ccccc3)nc(Nc3ccccc3)n1)OCO2", "inhibition": 1}
{"smiles": "Cc1cc(NCCCCCCN)nc(Nc2ccc(Cl)cc2)n1", "inhibition": 1}
{"smiles": "CCCCCCCCCN1CC[C@@H](CCCc2ccnc3ccc(O)cc23)[C@@H](CC)C1", "inhibition": -3}
{"smiles": "CCOC(=O)C1=C(C)NC2=C(C(=O)CC(C)(C)C2)C1c1ccc(Cl)cc1", "note": "(stereo not given)", "inhibition": 1}
{"smiles": "CN1CCN(CCCN(Cc2cccc(-c3cccc(CNCCc4ccccc4)c3)c2)C(=O)Nc2ccccc2)CC1", "inhibition": 0}
{"smiles": "Fc1cc(CN2CCCC2)ccc1OCCCN1CCN(c2cccc(Cl)c2Cl)CC1", "inhibition": -1}
{"smiles": "O=C(Nc1ccccc1F)NC1CCN(c2ccnc(Nc3ccc(F)cc3)n2)CC1", "inhibition": -4}
{"smiles": "N/C(=N/C(=NCCCCCCN=C(/N=C(/N)Nc1ccc(Cl)cc1)N1CCOCC1)N1CCOCC1)Nc1ccc(Cl)cc1", "inhibition": 2}
{"smiles": "COc1ccc(S(=O)(=O)Nc2cc(Br)cc3c2OCCC3)cc1N1CCN(C(=O)C(Cl)(Cl)Cl)CC1", "inhibition": -2}
{"smiles": "COc1ccc(CC(=O)Nc2ccc(Nc3nc(C)cc(N4CCCC4)n3)cc2)cc1", "inhibition": -1}
{"smiles": "CCOCCCNc1sc(S(=O)(=O)c2ccccc2)nc1S(=O)(=O)c1ccc(C)cc1", "inhibition": 1}
{"smiles": "N#Cc1cc(C(=O)Nc2ccccc2)c(N)nc1SCC(=O)Nc1ccc(Br)cc1", "inhibition": 1}
